# Laboratory results: the supplement of paper PMC12669032
# Values without a mark were called inactive.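 Rule for the calls: active = AUC reduced over 20% with Padj below 0.05 in at least 2 of 3 replicates; inactive = otherwise.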
# Tests used:
# [1] = tested on: Roseburia intestinalis; test: growth AUC relative to DMSO control (median of replicates) (fraction); higher = more growth (less inhibition), active = hit call of the paper; settings: 20 µM; 24 h
# Procedure, shortened: (§1)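 Hourly OD600 readings over 24 h tracked anaerobic gut bacterial monocultures grown at 37 °C in mGAM from OD600 0.05 with 20 µM compound (1% DMSO). After the minimum OD was set to 0, area under the growth curve was normalised to the plate median of solvent-only wells, or to row and column medians on the industrial chemical plate. Values are medians of three biological replicates grown on separate days.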
# [2] = tested on: Streptococcus salivarius; test: as above; settings: 20 µM; 24 h
# Procedure, shortened: as §1
Compound,growth AUC [1],growth AUC [2]
O=C(Oc1ccccc1)n1c(C(F)(F)F)nc2cc(Cl)c(Cl)cc21,0.797 (active),0.342 (active)
O=C(O)c1cccc2nnsc12,0.989,1.01
CCC/C(=N\OCC(C)Oc1ccc(Cl)cc1)C1=C(O)CC(C2CCCSC2)CC1=O (configuration not stated),1.02,0.94
CC(C)OC(=O)c1cc(C(=O)OC(C)C)cc([N+](=O)[O-])c1,0.974,0.992
Cl.NCCO/C=C/[C@H](N)C(=O)O,0.975,1.05
C#CCOc1cc(-n2nc(C(C)(C)C)oc2=O)c(Cl)cc1Cl,0.909,0.963
ClC=C(c1ccc(Cl)cc1)c1ccc(Cl)cc1,0.932,0.928
CC(C)(C)C(O)/C(=C\c1ccc(Cl)cc1)n1cncn1 (configuration not stated),0.973,0.955
CNc1nc(NC(C)C)nc(SC)n1,0.995,0.975
CCOC(=O)c1cnn(C)c1S(=O)(=O)NC(=O)Nc1nc(OC)cc(OC)n1,1.08,1.01
CCOCCOC(=O)C(C)Oc1ccc(Oc2ncc(C(F)(F)F)cc2Cl)cc1 (configuration not stated),0.953,0.959
Cc1c(C(=O)c2c[nH]n(C)c2=O)ccc(S(C)(=O)=O)c1C1=NOCC1,0.987,1.01
O=S(=O)(Oc1ccc(Cl)cc1Cl)c1ccccc1,0.974,1.03
CCCOc1nc2ccc(I)cc2c(=O)n1CCC,0.942,0.994
COc1cccc(N(C)C(=S)Oc2cccc(C(C)(C)C)c2)n1,0.984,0.967
c1ccc2c(c1)-c1cccc3c1c-2cc1ccccc13,0.998,1.03
CCc1cccc(C)c1NC(C)C(=O)O (racemic),1.04,1.02
O=S(=O)(Cc1ccc(Cl)cc1)c1ccc(Cl)cc1,1.05,1.06

Compound,growth AUC [1],growth AUC [2]
O=c1oc(-c2ccccc2)nc2ccccc12,0.979,0.981
CC1(C)C(C(=O)OC(C#N)c2cccc(Oc3ccccc3)c2)C1C(Br)C(Br)(Br)Br (configuration not stated),0.932,0.972
COc1c(Cl)ccc(Cl)c1C(=O)O,0.976,1.03
CC(C)(C)Nc1nc(N)nc(Cl)n1,1.01,0.975
CCc1cccc(C)c1N(COC(C)C)C(=O)CCl,1.01,1.01
COc1ccc(Oc2ccc(NC(=O)N(C)C)cc2)cc1,0.99,0.988
Cc1cccc(C)c1O,0.942,0.968
CC(C)C(O)(c1ccc(OC(F)(F)F)cc1)c1cncnc1 (configuration not stated),1.04,1.04
CCc1ccc(O)cc1,0.919,0.946
CC(C)N(C)S(=O)(=O)NC(=O)c1cc(-n2c(=O)cc(C(F)(F)F)[nH]c2=O)c(F)cc1Cl,0.987,1.01
CC(C)C1C2CCC1c1c(NC(=O)c3cn(C)nc3C(F)F)cccc12 (configuration not stated),0.861,0.927
COC(=O)c1c(Cl)c(Cl)c(C(=O)OC)c(Cl)c1Cl,0.964,0.962
CCOC(=O)CSc1nc(C(C)(C)C)nn1C(=O)N(C)C,0.913,0.957
CN(C)C(=O)SCCCCOc1ccccc1,0.998,0.99
CCOc1ccc(NC(=O)OC(C)C)cc1OCC,1,0.975
O=C(Nc1ccc(O)cc1-c1ccc(Cl)cc1)c1cccnc1Cl,1.02,1.03
CC(C)COC(=O)COc1cc(Cl)c(Cl)cc1Cl,1.01,0.958
CN(C)C(=O)Nc1ccc(Cl)c(Cl)c1,1.03,1.01
